According to PubChem BioAssay (Tox21):
Inconclusive results are not listed. Where a call stands in place of a potency, no number is given. The source made the active and inactive calls. Calls follow the shape of the full dose curve.

Biological target: Beta-2 adrenergic receptor (Homo sapiens) (UniProt P07550)
Assay: Adrenergic beta2 receptor (ADRB2) small molecule agonists, cell-based qHTS assay (AID 1963593)
Method in brief: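 CHO cells stably over-expressing ADRB2 were plated overnight at 37C, then dosed with compounds plus a stimulation mix containing 100uM IBMX and 25uM Ro-20-1724 for 0.5hr at room temperature. cAMP was measured by HTRF competition, 1hr.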
Potency is read from the fitted curve at half-maximal effect.

Beta-2 adrenergic receptor (Homo sapiens), sequence (P07550 whole entry, looked up): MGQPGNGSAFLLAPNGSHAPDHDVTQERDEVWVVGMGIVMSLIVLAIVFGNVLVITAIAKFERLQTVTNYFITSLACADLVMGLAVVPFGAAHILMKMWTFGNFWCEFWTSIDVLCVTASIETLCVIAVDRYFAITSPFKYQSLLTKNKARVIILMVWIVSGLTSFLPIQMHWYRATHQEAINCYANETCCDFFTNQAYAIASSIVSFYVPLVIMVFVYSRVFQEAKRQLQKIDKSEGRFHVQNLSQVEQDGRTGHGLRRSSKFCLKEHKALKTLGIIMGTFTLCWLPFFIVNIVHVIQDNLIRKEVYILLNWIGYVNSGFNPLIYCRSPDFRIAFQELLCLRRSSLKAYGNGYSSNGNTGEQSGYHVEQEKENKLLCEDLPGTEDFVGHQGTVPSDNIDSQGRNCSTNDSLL

SMILES | Potency
O=C(O)c1ccc2cc(O)ccc2c1 | inactive
CCCCN(CCCC)C(=O)N(CCCC)CCCC | inactive
CC(CN(C)C)C(C)(O)Cc1ccc(Cl)cc1 (stereo not drawn) | inactive
CC(C)(C)C(=O)/C=C/c1ccc(Cl)cc1 | inactive
CNCc1ccccc1 | inactive
CC1CCc2cc(F)cc3c(=O)c(C(=O)O)cn1c23 (stereo not drawn) | inactive
O=C1c2ccccc2C(=O)C1c1nc2ccccc2c(Br)c1O | inactive
O=C1c2cccc(O)c2C(=O)c2c(O)cc(CO)cc21 | inactive
CS(=O)(=O)c1ccc([C@@H](C[C@H]2CCC(=O)C2)C(=O)Nc2cnccn2)cc1Cl | inactive
Cc1c(F)cc2c(=O)c(C(=O)O)cn3c2c1CCC3C (stereo not drawn) | inactive
CN1CCCN=C1COC(=O)C(O)(c1ccccc1)C1CCCCC1 (stereo not drawn) | inactive
CCCCC1CCCCC(=O)O1 (stereo not drawn) | inactive
CCCn1cnc2c1c(=O)n(CCCCC(C)=O)c(=O)n2C | inactive
CCCCC(CC)COC(=O)CCCCCCCCC(=O)OCC(CC)CCCC (stereo not drawn) | inactive
CC(C)(C)C(=O)OCOC(=O)[C@@H]1N2C(=O)[C@@H](NC(=O)[C@H](N)c3ccccc3)[C@H]2SC1(C)C | inactive
CCC(CO)(CO)[N+](=O)[O-] | inactive
O=C1c2ccccc2C(=O)C1(O)O | inactive
CC(NN)c1ccccc1 (stereo not drawn) | inactive
CC(C)(c1ccc(Oc2ccc3c(c2)C(=O)OC3=O)cc1)c1ccc(Oc2ccc3c(c2)C(=O)OC3=O)cc1 | inactive

SMILES | Potency
C=CC(=O)OCCOC(=O)CCC(=O)O | inactive
CCOC(=O)C1CC(=O)C(=C(O)C2CC2)C(=O)C1 (stereo not drawn) | inactive
CC(=O)Nc1ccc(N)cc1 | inactive
CCN1CCCC1CN (stereo not drawn) | inactive
O=C(O)c1cccc(C(=O)O)c1C(=O)O | inactive
CC[C@H](NC(C)C)[C@H](O)c1ccc(O)c2[nH]c(=O)ccc12 | 1.7 nM (active)
O=S(=O)(O)c1ccc(Cl)cc1 | inactive
CC(C)Cc1ccc(C(C)C(=O)OCc2ccccn2)cc1 (stereo not drawn) | inactive
O=C(O)CCSCCC(=O)O | inactive
CN1CCN(c2c(F)cc3c(=O)c(C(=O)O)cn4c3c2OCN4C)CC1 | inactive
COc1cccc(O)c1 | inactive
CCCCCCCCCC=O | inactive
C[C@H](CN1CCCC1)C(=O)c1ccc(C(F)(F)F)cc1 | inactive
CCC(C(=O)OCCN(CC)CC)c1ccccc1 (stereo not drawn) | inactive
CCCCCCC(O)CCCCCCCCCCC(=O)OC (stereo not drawn) | inactive
O=C1OC(=O)c2cc([N+](=O)[O-])ccc21 | inactive
CCCCc1ccc2c(n1)[C@@H](c1ccc(OC)cc1C[C@H](C)C(=O)O)[C@H](C(=O)O)[C@H]2c1ccc2c(c1)OCO2 | inactive
C[N+]1(CC2COC(c3ccccc3)(c3ccccc3)O2)CCCCC1 (stereo not drawn) | inactive
C[C@@H]1CN(CCCn2c3ccccc3c3ccccc32)C[C@H](C)N1 | inactive
